Results filed as inconclusive are left out. Calls of active or inactive are those of the source. Calls follow the shape of the dose curve; as a rule, active = well fitted activation curve with a large enough effect in the repeat runs; inconclusive = weak or mixed curves, or effect the other way; inactive = no such curve, though single readings can be large or run the other way.
Test: qHTS assay to identify small molecule agonists of the retinoic acid receptor (RAR) signaling pathway (AID 1159553)
Details: C3RL4 RARE luciferase reporter, agonist, 6 h; activation: at 73.3 µM (top of the series)
Outline: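 6 hr compound exposure (DMSO vehicle) of overnight-plated C3RL4 RARE-luc cells at 37 C; luminescence quantified after 30 min RT with luciferase reagent.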
% is scaled to controls: 0 for no effect and ±100 for the full control effect.

Compound | activation
BrC/C=C/CBr | -1.27% [at 34.3 µM] (inactive)
CC(=O)Nc1ncc([N+](=O)[O-])s1 | -4.99% (inactive)
CC(=O)OC(C)(C)Cc1ccccc1 | 0.461% (inactive)
CCCCCCCCOC(C)=O | 0.317% (inactive)
CC(C)(c1ccc(Oc2ccc3c(c2)C(=O)OC3=O)cc1)c1ccc(Oc2ccc3c(c2)C(=O)OC3=O)cc1 | 0.374% (inactive)
C=CC(C)(O)CC/C=C(\C)CC (centres undefined) | -0.522% (inactive)
CC(Cl)COP(=O)(OCC(C)Cl)OCC(C)Cl (centres undefined) | -2.18% (inactive)
C=C(C)C(=O)OCCCCCCOC(=O)C(=C)C | 1.9% (inactive)
O=C(O)CCNC(=O)c1ccccc1 | -0.215% (inactive)
CCCOCCOCCOCCO | 1.48% (inactive)
COCC(=O)Nc1c(I)c(C(=O)NCC(O)CO)c(I)c(C(=O)N(C)CC(O)CO)c1I (centres undefined) | -1.18% (inactive)
CCCCCCCCCCCCCCCCI | -1.99% [at 34.3 µM] (inactive)
N#CCCOCCOCCC#N | -1.56% (inactive)
C=CCOc1c(Br)cc(Br)cc1Br | -1.41% (inactive)
SCCSCCS | 8.76% (inactive)
CC1CCC(C(C)(C)S)C(=O)C1 (centres undefined) | -0.0232% (inactive)
CCOC(=O)C(C)(C)C | -0.704% [at 94.8 µM] (inactive)
CC(C)COC(=O)CC(C(=O)OCC(C)C)S(=O)(=O)O (centres undefined) | -1.33% (inactive)
CCCCC[Si](OCC)(OCC)OCC | -2.07% (inactive)
CCC(=O)c1ccc(O)cc1 | 0.352% (inactive)
CCOC(=O)CCc1ccccc1 | -0.19% (inactive)
CCC(C)N (centres undefined) | 1.89% (inactive)
CCCCC(=O)N(C)C | 0.0028% (inactive)
CCCC(C)CC (centres undefined) | -0.44% (inactive)
CCOC(=O)C(=O)c1csc(NC=O)n1 | 0.092% (inactive)
CN(C)CCOCCN(C)CCO | -0.3% (inactive)
COc1ccc(/C=N/NC(=O)c2ccncc2)cc1OC | 2.8% (inactive)
C=CCOC(=O)c1ccc(C(=O)OCC=C)c(C(=O)OCC=C)c1 | 0.193% (inactive)
CC(=O)/C=C/c1ccco1 | 3.67% [at 94.8 µM] (inactive)

From PubChem BioAssay (Tox21)
